{"source": "PubChem BioAssay AID2284385", "about": "(EPA ToxCast)", "note": "Several values for one entry are separate records, joined by “and”; a condition that tells them apart may be missing. Identical values can stand only once. Activity calls are given as the source filed them. Rule for the calls: active = hit-call score of the fitted dose curve at least 0.9, where 1 is the maximum; inactive = score below 0.9."}
{"target": "human Peroxisome proliferator-activated Receptor alpha (PPARa), PPARA (gene 5465) (UniProt Q07869)", "sequence (Q07869 whole entry, looked up)": "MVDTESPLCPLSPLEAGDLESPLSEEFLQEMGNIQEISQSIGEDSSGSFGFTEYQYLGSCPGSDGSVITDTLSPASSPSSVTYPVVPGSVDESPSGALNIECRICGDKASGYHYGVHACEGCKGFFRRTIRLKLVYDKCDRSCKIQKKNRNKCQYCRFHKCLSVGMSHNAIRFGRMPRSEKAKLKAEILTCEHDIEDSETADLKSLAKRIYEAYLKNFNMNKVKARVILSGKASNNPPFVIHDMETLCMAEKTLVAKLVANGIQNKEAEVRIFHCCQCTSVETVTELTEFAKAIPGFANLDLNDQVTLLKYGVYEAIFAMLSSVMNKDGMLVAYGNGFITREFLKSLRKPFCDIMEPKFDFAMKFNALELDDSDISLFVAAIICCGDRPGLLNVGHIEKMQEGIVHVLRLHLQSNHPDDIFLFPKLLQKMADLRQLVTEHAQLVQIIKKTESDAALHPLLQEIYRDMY", "test": "ERF_TW_NR_COA_hPPARA: Eurofins (ERF) Nuclear Receptor (NR) Functional Coactivator Assay for human Peroxisome proliferator-activated Receptor alpha (PPARa) Agonism & Antagonism, conducted at Taiwan lab site", "experimental": "ERF_TW_NR_COA_hPPARA is a biochemical, single-readout assay that uses extracted gene-proteins in a cell-free assay. Measurements were taken 3 hours after chemical dosing in a 96-well plate. See PPARalpha Human NHR Functional Agonist Coactivator Assay, Panlabs.ERF_TW_NR_COA_hPPARA is an assay component calculated from the ERF_TW_NR_COA_hPPARA assay. It is designed to measure FRET using a type of binding reporter as detected by fluorescence intensity of GW7647 with fluorimetry technology.Data from the assay component ERF_TW_NR_COA_hPPARA was analyzed at the assay endpoint, ERF_TW_NR_COA_hPPARA, in the positive analysis fitting direction relative to DMSO as the negative control and baseline of activity. Using a type of binding reporter, gain-of-signal activity can be used to understand changes in binding as they relate to gene PPARA. To generalize the intended target to other relatable targets, this assay endpoint is annotated to the nuclear receptor intended target family, where the subfamily is non-steroidal.\nHuman recombinant peroxisome proliferators-activated receptor alpha (PPARA, PPARa, PPAR-alpha) hPPAR, NR1C1) receptors expressed in insect are used. Test compound and/or vehicle is incubated with the 2.5 nM receptors and binding buffer in modified kit buffer pH 7.4 for 3 hours at RT. Determination of the amount of complex formed is read microplate reader (excitation:337 nm, emission: 520/490 nm). Test compound-induced increase fluorescence by 50 percent or more (>/=50%) relative to the 1 uM GW7647 response indicates possible PPARa receptor agonist activity. Test compound-induced inhibition of 20 nM GW7647-induced fluorescence response by 50 percent or more (>/=50%) indicates receptor antagonist activity."}
{"smiles": "O=S(=O)(O)C(F)(F)C(F)(F)C(F)(F)C(F)(F)C(F)(F)C(F)(F)F", "outcome": "inactive"}
{"smiles": "O=C(O)C(F)(F)C(F)(F)C(F)(F)C(F)(F)C(F)(F)C(F)(F)C(F)(F)F", "AC50": "11.5 µM (active) and 17.1 µM (active)"}
{"smiles": "O=C(O)C(F)(F)OC(F)(F)C(F)(F)OC(F)(F)F", "AC50": "19.3 µM (active)"}
{"smiles": "O=C(O)C(F)(F)C(F)(F)C(F)(F)C(F)(F)C(F)(F)C(F)(F)F", "AC50": "50 µM (active)"}
{"smiles": "O=S(=O)(O)C(F)(F)C(F)(F)C(F)(F)C(F)(F)C(F)(F)C(F)(F)C(F)(F)C(F)(F)F", "outcome": "inactive"}
